High-throughput results deposited in PubChem BioAssay by several laboratories.
Hits are enriched below; roughly 0.97% of the tested compounds scored in any of these assays.
RecA intein inh: inhibitors of M. tuberculosis RecA intein splicing | inhibition, % (no concentration beside the values) | P9WHJ3 | 290,000 compounds, 0.75% hits | AID 2221 | cell-free RecA intein splicing, fluorescence; in the data active means inhibition above about 30%; inconclusive means no clear call, values can overlap the other calls;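 further: 0% = vehicle wells and 100% = reference inhibitor control wells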
Rv3671c protease: inhibits the M. tuberculosis serine protease Rv3671c; 320,000 compounds, 0.048% hits; inhibition, % at 5.96 µM; AID 2606; P9WHR9; in the data active means inhibition above about 38%;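 further: extracellular domain of Rv3671c used as enzyme; 0% = enzyme with DMSO and 100% = no enzyme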
Target sequence (P9WHR9 whole entry, looked up, the tested form may be a part): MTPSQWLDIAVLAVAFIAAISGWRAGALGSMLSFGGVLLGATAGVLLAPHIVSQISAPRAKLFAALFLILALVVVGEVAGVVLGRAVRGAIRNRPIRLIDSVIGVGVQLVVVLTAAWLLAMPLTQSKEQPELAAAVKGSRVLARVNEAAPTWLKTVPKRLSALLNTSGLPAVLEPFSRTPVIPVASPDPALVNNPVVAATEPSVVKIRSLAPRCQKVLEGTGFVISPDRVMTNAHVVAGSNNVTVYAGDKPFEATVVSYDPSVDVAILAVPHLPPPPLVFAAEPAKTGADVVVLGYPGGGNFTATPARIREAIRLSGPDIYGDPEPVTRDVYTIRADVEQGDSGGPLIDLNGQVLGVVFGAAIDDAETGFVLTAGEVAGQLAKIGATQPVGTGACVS
TcdB GH inh: TcdB glycohydrolase inhibition | P18177 | TcdB glycohydrolase enzymatic assay, plate reader | inhibition, % at 9.99 µM | 350,000 compounds, 0.24% hits | AID 652162; in the data active means inhibition above about 10%
UGM FP inh: Mtb UDP-galactopyranose mutase inhibition. purified UGM, fluorescence polarization probe displacement. inhibition, % at 10 µM. 320,000 compounds, 0.06% hits. AID 504406; in the data active means inhibition above about 10%, passing the limit was not always enough; inconclusive means no clear call, values can overlap the other calls
MazEF act: activators of E. coli MazEF toxin-antitoxin RNase. P0AE70. FAM/BHQ RNA-DNA oligo cleavage fluorescence, 5 h. activation, % at 20 µM. 350,000 compounds, 0.32% hits. AID 504720; in the data active means activation above about 50%
Target sequence (P0AE70 whole entry, looked up): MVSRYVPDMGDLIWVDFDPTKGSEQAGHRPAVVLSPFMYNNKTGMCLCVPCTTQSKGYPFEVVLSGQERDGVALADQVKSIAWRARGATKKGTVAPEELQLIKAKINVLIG
Mtb betalactam: beta-lactam sensitization of Mtb H37Rv; inhibition, % at 25 µM; M. tuberculosis H37Rv growth with meropenem, percent inhibition; 330,000 compounds, 0.27% hits; AID 434955; call rule not given here;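 further: growth measured after seven days incubation then overnight dye step; 0% = bacteria only wells and 100% = bacteria with antibiotic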
Active calls of the source: *; ? = inconclusive; / = not tested or not shown; + = active, no number; ! = not active in a repeat.

SMILES	RecA intein inh	Rv3671c protease	TcdB GH inh	UGM FP inh	MazEF act	Mtb betalactam
O=S(=O)(Nc1ccc(-n2cnnn2)cc1)c1ccccc1F	/	-2.5	0.9	3.9	1.7	3.4
Cc1noc(C)c1NC(=O)N1C[C@@H](O)COC[C@@H]2O[C@H](CC(=O)NCC3CC3)CC[C@H]21	/	/	-1.3	/	/	/
CC(C)(Oc1ccc(Cl)cc1)C(=O)NC1CC1	-4.4	-4.4	10.5*	2.0	0.0	-2.0
COc1ccc(/C(N)=N/OC(=O)c2cccc([N+](=O)[O-])c2C)cc1OC	-3.9	-9.2	/	-0.9	-2.2	-16.2
CCOC(=O)c1cnc2ccc(Br)cc2c1NCCO	-0.1	-6.0	2.7	-1.6	-8.5	11.4
CCNC(=O)[C@H]1[C@H](CO)[C@H]2Cn3c(ccc(-c4ccccc4)c3=O)[C@H]2N1CC	/	/	14.3*	/	/	/
CCCCCCOc1ccc(C(=O)O)cc1	0.4	0.9	-0.6	1.0	7.5	-4.7
C[C@@H]1CN([C@@H](C)CO)S(=O)(=O)c2ccc(C#CC3CC3)cc2O[C@@H]1CN(C)Cc1cccc(F)c1	/	/	0.8	/	/	/
O=C(Cn1ncc(Cl)c(Cl)c1=O)Nc1ccc2c(c1)OCO2	/	-1.3	-0.5	1.4	2.8	98.0
COC(=O)/C=C/C(=O)Nc1cccnc1	7.0	8.6	/	-1.0	2.1	-2.5
Cc1ccc(S(=O)(=O)N2CCN(Cc3nc4sc(C)c(C)c4c(=O)[nH]3)CC2)cc1	0.4	5.5	/	0.2	88.2*	10.8
COc1ccc(C2=CC(c3ccc(F)cc3)n3nnnc3N2)cc1 (configuration not stated)	-30.2	-7.8	/	-4.1	-3.5	9.3
C[C@@H]1CN([C@H](C)CO)C(=O)c2cc(NC(=O)Cc3ccccc3)ccc2O[C@@H]1CN(C)Cc1ccc(C(=O)O)cc1	/	/	0.2	/	/	/
C[C@H](CO)N1C[C@H](C)[C@H](CN(C)C)OCCCC[C@H](C)Oc2ccc(NC(=O)Cc3ccccc3)cc2C1=O	/	/	-1.0	/	/	/
COc1ccccc1-c1cn[nH]c1-c1ccc(OCc2ccc(F)cc2)cc1O	1.2	4.0	0.2	0.4	-5.8	88.0
Cc1cccc(C(=O)N=c2c(C#N)cc3c(=O)n4cccc(C)c4nc3n2Cc2ccco2)c1	-1.6	-11.2	-1.3	1.8	53.8*!	-4.0
COc1cc2[nH]c(=S)nc(NCCC(C)C)c2cc1OC	0.4	1.9	10.0*	-2.2	12.8	1.8
C[C@H]1CN([C@@H](C)CO)S(=O)(=O)c2ccc(-c3cncnc3)cc2O[C@@H]1CN(C)C(=O)NC1CCCC1	/	/	-0.2	/	/	/
CC1=C(C(=O)OCC2CCCO2)C(c2coc3ccccc3c2=O)C2=C(CCCC2=O)N1 (configuration not stated)	-4.0	1.7	13.1*	-1.7	9.5	-8.6
COc1ccccc1-c1cn[nH]c1-c1ccc(O)cc1O	-2.8	-2.0	13.6*	0.5	6.0	-0.6
COc1cc(/C=N/n2c(-c3ccccc3)n[nH]c2=S)ccc1O	-1.5	11.6	18.3*	-3.1	2.1	-1.6
N#C/C(=C\C=C\c1ccccc1)c1nc(-c2ccc3c(c2)OCO3)cs1	-3.4	0.9	/	19.5*	-60.0	56.0
O=C(C[C@H]1C[C@@H]2c3cc(NC(=O)CC4CC4)ccc3O[C@@H]2[C@@H](CO)O1)NCc1ccncc1	/	/	-0.3	/	/	/
Cn1cc(Cl)c(C(=O)N/N=C/c2ccc3c4c(cccc24)CC3)n1	-2.6	-75.0	/	-1.0	67.6*	-7.4
N#Cc1cc([N+](=O)[O-])ccc1NC(=O)COC(=O)CCC1CCCCC1	59.9*	-8.9	-0.7	-2.1	/	-6.6
SMILES	RecA intein inh	Rv3671c protease	TcdB GH inh	UGM FP inh	MazEF act	Mtb betalactam
C[C@@H]1CN([C@H](C)CO)C(=O)c2cc(NS(C)(=O)=O)ccc2O[C@@H]1CN(C)C(=O)Nc1cccc2ccccc12	/	/	0.1	/	/	/
CCC(=O)N1CC[C@@H]2[C@H]1c1cc(-c3ccccc3)ccc1N(C)[C@@H]2CO	/	/	1.2	/	/	/
CC(C)c1[nH]nc2c1C(Cc1ccccc1)C(C#N)=C(N)O2 (configuration not stated)	53.0*	-1.4	/	-0.3	-6.2	5.1
Cc1ccc(C)c2sc(NC(=O)c3ccc(N4C(=O)CCC4=O)cc3)nc12	-0.5	10.5	22.6*	2.2	6.7	-2.3
COc1ccccc1C(=O)Nc1cccc(Oc2c(F)c(F)c(F)c(F)c2F)c1	10.1	-16.3	13.3*	2.2	-5.5	-3.7
CN1c2ccc(-c3ccccc3)cc2[C@H]2[C@H](CCN2C(=O)CN2CCOCC2)[C@H]1CO	/	/	13.8*	/	/	/
CCCCNC(=O)C1CCN(S(=O)(=O)c2c(C)noc2/C=C\c2ccc(OC)cc2)CC1	-2.7	-6.7	84.9*	2.2	-3.2	-1.1
CCOc1cc(/C=N/n2cnnc2)ccc1O	1.5	-6.0	16.5*	1.1	1.3	-5.6
CCCCOC(=O)Cn1c2ccc(OC)cc2c2nc3ccccc3nc21	0.2	-3.7	/	6.5	215.0*	3.0
CC(=O)N1C(=O)C(=C2C=C(C)OC(C)=C2)c2ccccc21	-19.6	6.8	/	-0.3	+	-2.0
COC(=O)c1c2oc(c1C(=O)OC)C(=O)N[C@@H](Cc1ccccc1)Cn1cc(nn1)CNC(=O)[C@@H](Cc1ccccc1)NC(=O)N[C@@H](CO)CC2	/	/	-2.1	/	/	/
COCC(=O)Nc1ccc2c(c1)OC[C@H](C)N(Cc1ccccc1F)C[C@H](C)[C@@H](OC)CN(C)C2=O	/	/	-0.1	/	/	/
COc1cccc(NC2=C(Cl)C(=O)OC2OC(=O)c2ccco2)c1 (configuration not stated)	35.4*	15.5	1.9	-2.0	-6.8	73.9
CCCNC(=O)N1[C@@H]2CN(C(=O)Nc3ccccc3)c3ccccc3[C@@H]2[C@@H]1CO	/	/	-0.4	/	/	/
CCOC(=O)c1c(NC(=S)Nc2ccccc2)sc2c1CCN(CC)C2	-28.9	-6.4	/	0.4	51.2*	-9.6
COc1cccc(C(=O)N/N=c2\oc3c(OC)cccc3cc2C(=O)NCc2ccccc2)c1	-4.1	-6.4	0.4	-0.5	4.2	0.9
O=c1[nH]c(N/N=C\c2ccc(F)cc2)nc2ccccc12	/	0.5	1.4	3.0	55.8*	5.1
Cc1cc(C)c(NC(=O)COC(=O)c2cccc3c2C(=O)c2ccccc2C3=O)c(C)c1	2.9	4.2	/	1.9	-14.0	-0.4
COc1cccc(Oc2ccc3nnc(C(F)(F)F)n3n2)c1	-0.2	4.9	11.3*	-0.6	-6.3	-2.8
